Test results reported in ChEMBL document CHEMBL3433997, “St. Jude Leishmania screening dataset” (2016).

Experiments:
Assay type in all cases: functional
[1] = target: Solute carrier family 2, facilitated glucose transporter member 1 (Homo sapiens) (UniProt P11166); test: ST_JUDE_LEISH: Cytotoxicity at 2uM final concentration against transgenic Leishmania Mexicana promastigotes LmGLUT1 that are glucose transport deficient and complemented with the human glucose transporter GLUT1. Activity is measured by DNA content using SYBR green in vitro
[2] = target: Hexose transporter 1 (Plasmodium falciparum) (UniProt O97467); test: ST_JUDE_LEISH: Cytotoxicity at 2uM final concentration against transgenic Leishmania Mexicana promastigotes LmPfHT that are glucose transport deficient and complemented with the Plasmodium falciparum hexose transporter. Activity is measured by DNA content using SYBR green in vitro
[3] = target: Glucose transporter (Leishmania mexicana) (UniProt O61059); test: ST_JUDE_LEISH: Cytotoxicity at 2uM final concentration against transgenic Leishmania Mexicana promastigotes LmGT2 that are glucose transport deficient and complemented with the L. Mexicana glucose transporter 2. Activity is measured by DNA content using SYBR green in vitro

Sequence of Solute carrier family 2, facilitated glucose transporter member 1 (Homo sapiens) (P11166 whole entry): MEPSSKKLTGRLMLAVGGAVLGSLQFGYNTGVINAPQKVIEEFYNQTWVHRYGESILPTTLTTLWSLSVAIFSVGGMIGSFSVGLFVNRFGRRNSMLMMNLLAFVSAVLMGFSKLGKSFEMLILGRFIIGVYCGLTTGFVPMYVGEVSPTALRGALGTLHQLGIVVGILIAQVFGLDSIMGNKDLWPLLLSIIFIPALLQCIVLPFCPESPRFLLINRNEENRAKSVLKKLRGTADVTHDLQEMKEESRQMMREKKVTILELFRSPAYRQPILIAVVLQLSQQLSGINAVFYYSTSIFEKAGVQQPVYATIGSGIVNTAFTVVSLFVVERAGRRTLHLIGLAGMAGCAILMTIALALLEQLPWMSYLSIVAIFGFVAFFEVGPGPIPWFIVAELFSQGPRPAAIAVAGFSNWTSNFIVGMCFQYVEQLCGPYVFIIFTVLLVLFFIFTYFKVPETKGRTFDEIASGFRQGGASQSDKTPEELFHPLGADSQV

SMILES	inhibition [1] [%]	inhibition [2] [%]	inhibition [3] [%]
Cc1ccc(Cn2ncc(NC3CCNCC3)c(Cl)c2=O)cc1NC(=O)Nc1ccc(-c2ccccc2)cc1	5.14	9.28	5.29
COc1nc2c(CCN3CC[C@@H](NCc4cc(C#N)c5c(c4)CCO5)[C@@H](O)C3)ccnc2cc1F	7.43	4.07	0.66
Clc1cccc(Nc2ccc3c(N4CCCCC4)ncnc3n2)c1	12	10.8	4.28
COc1cc(Cc2cnc(N)nc2N)ccc1Oc1ccc(N)cc1	1.44	0.48	0.97
Nc1ccc(-c2ccc3ccnc(N)c3c2)cn1	1.94	-1.53	2.84
O=C(Nc1cccc(-c2ccc(-c3nc4ccccc4[nH]3)s2)c1)c1ccncc1	1.95	9.91	3.84
Cn1c(=N)n(CC(=O)OCc2ccc(OCc3ccccc3)cc2)c2ccccc21	2.99	2.29	1.49
COc1ccccc1CCNc1ncc(F)c(N[C@@H](Cc2ccccc2)C(=O)NCCc2ccccc2)n1	0.53	-0.37	0.24
COc1c(C2CCN(CCCCNC(=O)c3ccc(C)c(-c4ccc(C(F)(F)F)cc4)c3)CC2)ccc2c1CCCC2	-1.99	-1.46	-0.09
CC(C)(C)c1nn(-c2ccc(Cl)cc2)c2[nH]c(=O)c(CNCc3ccc4c(c3)OCO4)cc12	4.55	3.31	5.03
Cc1c(F)cc(C(=O)NC2CC2)cc1-c1ccc2c(c1)c(C)nn2S(=O)(=O)c1cccs1	4.6	3.16	2.8
COc1ccc(CN(C)CC(O)COc2ccc(NC(=O)c3cccc4c(=O)c5cccc(OC)c5[nH]c34)cc2)cc1OC (stereo not given)	7.62	3.04	3.9
CN(C)Cc1cccc(CNC(=O)c2sccc2OCc2ccc(Cl)cc2)c1	-0.98	-3.67	1.11
Cc1sc(CNCCCNc2cc(=O)c3ccccc3[nH]2)c(I)c1C	3.11	2.66	1.68
CN(C)c1ccc(N2C(N)=NC(N)=NC23CCCC3)cc1	-0.69	-0.9	-3.85
CCCc1cc(=O)[nH]c(-n2nc(C)cc2NC(=O)CC(c2ccccc2)c2ccccc2)n1	-2.15	1	2.15
CCC(=O)Oc1ccc(NC(=O)c2cccc(OC)c2)cc1	1.64	1.17	1.69
CCN(CC)CCCOc1ccc(Nc2nccc(-c3c(-c4cccc(NC(=O)c5c(F)cccc5F)c4)nn4ccccc34)n2)cc1F	58	56.7	10.5
Cc1nc(N)nc(N)c1-c1cc(Cl)c(Cl)c(Cl)c1	0.4	0.89	1.22
COc1cc(C(=O)NC2CC(C)(C)N(C)C(C)(C)C2)ccc1-c1cc2cc(Cl)c(Cl)cc2[nH]1	1.97	-1.54	2.48
CC(=NNC(S)=NCc1ccco1)c1ccccn1	1.7	1.81	1.16
Cc1[nH]c(C)c(-c2ccc(CCc3ccc(F)cc3F)cc2)c(=O)c1Br	-0.51	-1.51	-2.17
CCN(CC)CCN(Cc1ccc(-c2ccc(C(F)(F)F)cc2)cc1)C(=O)Cn1c(CCc2cc(F)c(F)c(F)c2)nc(=O)c2ccccc21	9.62	9.17	8.54
N#Cc1cccc(/C=C/C(=O)NC2CCC(CCN3CCc4ccc(-c5cnccn5)cc4CC3)CC2)c1 (stereo not given)	7.94	7.48	7.56
N=C(N)c1ccc2[nH]c(-c3cc4cc(C(=N)N)ccc4o3)cc2c1	2.26	2.36	1.58
